PubChem BioAssay (NCATS)
Records with an inconclusive call do not appear. Entries that show only a call come without a potency. The source made the active and inactive calls. Calls follow the shape of the dose curve; as a rule, active = well fitted inhibition curve with a large enough effect; inconclusive = small, poorly fitted or top-dose-only effect; inactive = no such curve, though single readings can be large or run the other way.

Experiment: qHTS for Inhibitors of the Aldehyde Dehydrogenase Family (ALDH1A2, ALDH1A3, ALDH2, ALDH3A1) (AID 2061307); also: nearly all actives have a fitted effect of over 50% in size; as to potency: test system not described further here
Settings: ALDH inhibition qHTS; series mostly up to 50.3 µM
Potency is read from the fitted curve at half-maximal effect.

| SMILES | Potency |
| --- | --- |
| CCOC(=O)c1c(C)n(-c2ccc(OC)cc2)c2ccc(O)cc12 | inactive |
| O=C(Nc1ncc(Cc2ccc(C(F)(F)F)cc2)s1)C1CCC(c2ccccc2)CC1 (stereo not given) | inactive |
| CCOC(=O)Cc1ccc(NC(=O)n2ncc3cc(Cl)ccc32)cc1 | inactive |
| COc1cccc(-c2nc(CNc3cccc(C(C)=O)c3)cs2)c1 | 10 µM (active) |
| COc1ccc(-n2nnc(-c3nc(-c4cccs4)no3)c2N)cc1OC | inactive |
| NCC(=O)Nc1cc(-c2nn3c(=O)cc(N4CCNCC4)nc3s2)ccn1 | inactive |
| CCS(=O)(=O)c1nc(-c2ccc(Cl)cc2)cc(C(F)(F)F)n1 | 4.47 µM (active) |
| Cc1cc(NS(=O)(=O)c2ccc(NCCc3ccc(Cl)c(Cl)c3)cc2)no1 | 2.83 µM (active) |
| O=C1CC(c2c(F)cccc2F)c2sc(N3CCOCC3)nc2N1 (stereo not given) | 11.3 µM (active) |
| CNC(=O)c1cc(-c2ccc(N3CCOCC3)cc2)cc2c1OCCN2Cc1cccnc1 | inactive |
| Cc1nc(-c2ccc(Cl)s2)sc1C(=O)Nc1ccc(C(N)=O)c(F)c1 | inactive |
| Oc1ccc(N2CCN(Cc3ccc(OCCCN4CCCCC4)cc3)CC2)cc1 | inactive |
| Cc1c(P(=S)(c2ccccc2)c2ccccc2)[n+]2ccccc2n1C/C=C/c1ccc(Cl)cc1 | inactive |
| [2H]C([2H])([2H])N1CCC(N(CCc2ccccc2)Cc2ccccc2)CC1 | inactive |
| CN1c2cc(C(=O)Nc3ccc(N4CCOCC4)cc3)ccc2C(=O)N2CCCCC21 (stereo not given) | inactive |
| c1cc(NC2CNC2)nc(-c2cnc3ccccn23)c1 | inactive |
| Cn1c(C(=O)Nc2cccc(Cl)c2)cc2c(=O)n(C)c3ccccc3c21 | inactive |
| Cc1ccc(CNC(=O)c2cc(=O)c3cc(C)ccc3o2)cc1 | inactive |
| O=C(Nc1ccc(-c2nnc3n2CCCC3)cc1)Nc1ccccc1Br | 8.91 µM (active) |
| Cc1ccc(OCCCn2c(CCN)nc3ccccc32)cc1 | inactive |
